Measured values reported in ChEMBL document CHEMBL3988442, “University of Dundee, Small-Polar-MMV Screening Library” (2021).
The whole screen tested about 48,000 compounds, of which about 13,000 (27%) showed an effect of 50% or more. The list shows a part of the results.

System: Wolbachia pipientis
Experiment: Anti-Wolbachia Cell-Based Screen
Type: functional
Design: scale not given: in the data most compounds retested in dose-response had high values
Conditions: 5 µM

| SMILES | Percent Effect |
| --- | --- |
| Cc1cc(C)n(CC2CN(Cc3noc(C4CC4)n3)CCO2)n1 (stereo unspecified) | 115.4% |
| C[C@@H]1CN(S(C)(=O)=O)C[C@]12CCN(Cc1cccnc1)C2=O.O=C(O)C(F)(F)F | 104.4% |
| CN(Cc1cccnc1)C1CC2(CCN(C(=O)c3cnccn3)CC2)C1 | -5.762% |
| C=C(C)CNc1nc(CS(=O)(=O)c2ccccc2)cs1 | -10.96% |
| O=C(O)C(F)(F)F.O=C(O)C(F)(F)F.O=C(O)c1cc2c(nc1NCC1CC1)CCN(C1CCOC1)CC2 (stereo unspecified) | -1.204% |
| CCc1n[nH]c(C2CN(C(=O)c3cnc(C)nc3CC)CCO2)n1 (stereo unspecified) | 106.1% |
| COc1c(C2CCCN2C(=O)c2csc(C3CC3)n2)c(C)nn1C (stereo unspecified) | 61.26% |
| CN(Cc1cnn(C)c1)C(=O)NCc1csc(Br)c1 | 2.853% |
| c1ccc2sc(NCC3(N4CCOCC4)CCSC3)nc2c1 (stereo unspecified) | 0.766% |
| O=S(=O)(c1cccnc1)N1CCN(CC(O)c2cccs2)CC1 (stereo unspecified) | -0.3613% |
| O=C(N[C@@H]1CN(Cc2ccsc2)[C@@H]2CCCO[C@@H]21)C1CC1 | -8.929% |
| CC(C)C1CN(c2ncccn2)CCC(=O)N1Cc1ccc(F)cc1 (stereo unspecified) | -1.405% |
| CCn1c(C2CCCN(Cc3cccc4cnccc34)C2)nn(C)c1=O (stereo unspecified) | 3.036% |
| CC(C)c1nnc2n1CCN(C(=O)c1ccc(OCC(N)=O)cc1)C2 | -11.93% |
| Cc1nnc2n1CCN(C(=O)CN1C(=O)CSc3ccccc31)C2 | -16.29% |
| Cn1cc(CN2CCC3(CCCN(C(=O)c4cnccn4)C3)C2)cn1 (stereo unspecified) | 7.413% |
| COC(=O)N1CCCC(C(=O)Nc2ccccc2CN2CCCC2)C1 (stereo unspecified) | 22.7% |
| Cc1nccnc1N1Cc2cnc(CC(C)C)nc2C1 | -0.1537% |
| COCCN1CCOCC12CCN(C(=O)Cc1cccs1)CC2.O=C(O)C(F)(F)F | 7.053% |
| CCN(Cc1cccc2c1OCO2)C(=O)NCc1ccccn1 | 102.4% |
| COC(=O)c1cc(CN2CCC(c3noc(C)n3)CC2)c(C)s1 | 83.77% |
| Cn1ccc(C(=O)N2CCC(Cc3cnc4[nH]ccc4c3)C2)n1 (stereo unspecified) | 135.4% |
| CCC(NCCn1cc(C)cn1)C(=O)Nc1cc(C)on1 (stereo unspecified) | -26.17% |
| CCSc1ccccc1C(=O)N1CCC(S(=O)(=O)c2nncn2C)CC1 | -2.113% |

| SMILES | Percent Effect |
| --- | --- |
| Cc1ccoc1-c1nnc(CNCC2CCCN2c2cccnn2)o1 (stereo unspecified) | 10.61% |
| CCc1nc(CNC2CCCc3c2cnn3CC)cs1 (stereo unspecified) | 1.475% |
| CCOc1ccc(NC(=O)N2CCOC(C(N)=O)C2)cc1C (stereo unspecified) | 95.69% |
| CS(=O)(=O)N1CCCCC1CCc1ccc(O)cc1 (stereo unspecified) | 6.219% |
| CC1CN(Cc2ccccc2)CCCN1CCCS(C)(=O)=O (stereo unspecified) | -4.156% |
| CCN(CC(F)(F)F)C(=O)C1CCCN(Cc2cscn2)C1 (stereo unspecified) | 6.1% |
| COC(=O)c1cccn1C1CCN(S(=O)(=O)c2ccccc2)CC1 | 89.91% |
| O=C(NCc1cccnc1)c1cn(CCc2ccccc2)nn1 | 77.17% |
| CCn1ccnc1CN1C[C@@H](NC(=O)C2CC2)[C@H](c2ccc(C)cc2)C1 | -6.865% |
| CC(C)CN1CCC2(CC1)CC(NS(C)(=O)=O)c1ccccc1O2.O=C(O)C(F)(F)F (stereo unspecified) | 99.03% |
| Cc1ccn2c(=O)cc(CSCC(=O)Nc3nnc(C(C)C)s3)nc2c1 | 111% |
| O=C(O)C(F)(F)F.O=C([C@@H]1CC[C@@H]2[C@@H](CCN2Cc2ccoc2)O1)N1CCCC1 | 8.52% |
| CCN1CCC(CC(=O)NC[C@H]2CCc3ccccc3O2)CC1 | 15.83% |
| CCc1nc(C2CCCN2C(=O)c2nccnc2N)no1 (stereo unspecified) | -19.66% |
| CCN1CC(CN(C)c2cc(C)nc(N)n2)Oc2ccccc21 (stereo unspecified) | 10.5% |
| Cc1noc(C)c1CN1CCC2(CC1)CC(Oc1cccnc1)C2.O=C(O)C(F)(F)F.O=C(O)C(F)(F)F | 7.225% |
| CCc1nccn1C1CCCN(C(=O)c2cnc[nH]2)C1 (stereo unspecified) | 2.73% |
| NC(=O)Cc1ccc(NC(=O)C2CCOCC2)cc1 | -3.616% |
| CC(C)Oc1cccc(CN(C)C(=O)Cc2ccon2)c1 | 7.051% |
| Cc1ncsc1CN1C[C@H]2CC[C@@H]1CN(Cc1ccccc1)C2 | 1.915% |
| CCSc1nnc(N2CCN(c3ccccc3)CC2)s1 | -16.68% |
| Cc1ncc(S(=O)(=O)Nc2ccnn2C2CCCCC2)[nH]1 | -19.02% |
| O=C(NCCC1CCCCO1)c1cc(COc2ccccc2F)[nH]n1 (stereo unspecified) | 0.1687% |
| O=C(Nc1ccc(-c2ccccc2)cc1)N1C[C@@H]2CNC[C@]2(C(=O)O)C1 | 6.586% |

| SMILES | Percent Effect |
| --- | --- |
| Cc1nn2cccnc2c1C(=O)N1CCCC(Nc2ccccc2)C1 (stereo unspecified) | -8.048% |
| COc1ccc2c(c1)OCC(Cc1cc(N3CCCC3)cnn1)C2 (stereo unspecified) | -5.296% |
| CS(=O)(=O)NCc1cc2n(n1)CCCN(Cc1nc3ccccc3[nH]1)C2 | 2.68% |
| Cc1cnccc1-c1cnn(CCNC(=O)c2ccncc2)c1C1CC1.Cl | 189.5% |
| CO[C@H]1CN(C(=O)c2ccc[nH]2)[C@@H]2COC[C@H]12 | 98.6% |
| CC(=O)N(C)C(c1cccc(F)c1)c1ccccn1 (stereo unspecified) | 87.32% |
| O=C(c1ccccc1)N1CCCN(C(=O)c2ncncc2Cl)CC1 | 22.3% |
| CN(C)c1ncc(I)c(C2CCCCN2C)n1 (stereo unspecified) | 140.6% |
| Cc1nn(C)c(C)c1OCC(=O)N1CCCCC1 | -9.266% |
| CC(C)N1CCC(N2CCN(C3CCC3)CC2CCO)CC1 (stereo unspecified) | 3.855% |
| O=C(c1cccs1)N1C[C@H]2CC[C@@]3(N=C(c4ccccc4)NC3=O)[C@H]2C1 | 7.494% |
| CN(C)CCCNC(=O)C(c1cccc(F)c1)N(C)C (stereo unspecified) | 6.227% |
| Cc1cc(C)n(CC2CN(CCOc3cccc(C#N)c3)CCO2)n1 (stereo unspecified) | -7.515% |
| COC1CN(C(=O)NC2CCCC2)CCC(=O)N(C)c2ccccc21 (stereo unspecified) | 116.2% |
| c1[nH]c(CC2CCCC2)nc1CN1CCCC2(CCOC2)C1 (stereo unspecified) | -3.102% |
| COC(=O)C1CN(Cc2ccn(-c3ccc(F)cc3)n2)C[C@@H](C)O1 (stereo partly specified) | -6.737% |
| NC(=O)CN1CCCC(C(=O)N2CCC(O)(c3ccccc3)CC2)C1 (stereo unspecified) | -6.911% |
| O=C(Cc1ccsc1)N1CCc2ccc(=O)n(CC3CC3)c2CC1 | -8.117% |
| COc1ccc(F)cc1C(=O)Nc1nnc(C)s1 | 1.67% |
| CN(CCCNC(=O)N1CCCC1c1ccsc1)c1ccccn1 (stereo unspecified) | 7.927% |
| Cc1csc(NC(=O)CN(C)CC2CCCN2c2cccnn2)n1 (stereo unspecified) | 8.253% |
| CO[C@H]1CN(Cc2cccc(C#N)c2)[C@@H]2COC[C@H]12.O=C(O)C(F)(F)F | -6.68% |
| CCNC(=O)CN1CCOC(c2ccccc2C(F)(F)F)C1 (stereo unspecified) | -9.523% |
| Cc1ccc(CN2CC(C(=O)Nc3ccccc3)C3(CCOCC3)C2)o1.O=C(O)C(F)(F)F (stereo unspecified) | 17.76% |

| SMILES | Percent Effect |
| --- | --- |
| CC(C)c1nnc(NC(=O)CSCc2cc(=O)n3ccccc3n2)s1 | 114.5% |
| O=C([C@H]1COC[C@H]2CN(Cc3ccco3)C[C@H]21)N1CCCO1 | -9.766% |
| Cc1cc(CN(CCO)c2ccc(Br)cc2)on1 | -2.085% |
| CN(C)C(=O)CNC(=O)c1nc2c(s1)CCCN2Cc1ccccc1 | -13.23% |
| CC(C)OCC(=O)N1CCCN(Cc2ccc(C#N)cc2)CC1 | -9.345% |
| O=c1c2cnc(N3CCCC3)nc2ccn1-c1cccc(C(F)(F)F)c1 | 0.9271% |
| CNC(=O)CCc1cc(C)nc(C2CCN(C(=O)CN(C)C)CC2)c1 | 154.4% |
| COC(C)(C)CNC(=O)C1CCC(=O)N(C2CCCC2)C1 (stereo unspecified) | -37.87% |
| Cc1nc(NC(=O)C(C)S(C)(=O)=O)sc1Cc1ccc(F)cc1 (stereo unspecified) | 3.284% |
| CC[C@@H](CO)Nc1nccc(-c2c[nH]c3cc(C(=O)OC)ccc23)n1 | 73.76% |
| Cc1cccc(-n2cnc(Cl)c2C(=O)O)c1 | 93.89% |
| N[C@H]1CN(C(=O)c2cnc3cc(Cl)ccc3c2O)C[C@@H]1C1CC1 | 6.977% |
| Cc1nn(C)c(Cl)c1C1CCCN1C(=O)c1ccc2c(c1)COC2 (stereo unspecified) | 103.2% |
| Cc1occc1C(=O)N1CCc2c(CNc3ncccn3)cncc2C1.Cl | -10.41% |
| N#Cc1ccc(CN(CC(N)=O)C2CCCC2)cc1 | -1.161% |
| CC(C)=CCn1ncc(N2CCCCC2)cc1=O | 8.054% |
| CCCN1CCCn2nc(CNS(=O)(=O)c3ccc(C)cc3)cc2C1 | -4.266% |
| CCC(Nc1nc(C(F)(F)F)nc2ccccc12)C(=O)O (stereo unspecified) | 14.92% |
| Cc1nccc(CNC(=O)CCc2c(C)nc3cc(O)nn3c2C)n1 | 98.09% |
| CCS(=O)(=O)c1ncc(CN2CCOCC2)n1CCCc1ccccc1 | 6.125% |
| CCCC(=O)NC(C)c1nnc2n1CCC2 (stereo unspecified) | 66.57% |
| N#Cc1cccnc1N1CCC(c2nc(C(F)(F)F)c[nH]2)CC1 | -10.33% |
| Cc1ccc(CN2Cc3c(C(=O)N(C)C)nn(C)c3C2)s1.O=C(O)C(F)(F)F | -8.124% |
| COc1cc(F)c(C(=O)NCc2cc(C)on2)c(F)c1 | -19.16% |
